Assay outcomes as filed in PubChem.
IL-1B inflam inh – qHTS for Inhibitors of Inflammasome Signaling: IL-1-beta AlphaLISA Primary Screen; THP-1 LPS/ATP IL-1B secretion, AlphaLISA, 16 h; stronger effect = lower value; AID 743279, 2014; activity change, % at 57.5 µM; 360,000 compounds, 4.7% hits; in the data active means activity change below about -50%; inconclusive means mostly about -30% to -49%
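THP-1 cells pretreated 1 hr with compounds (up to 57.5 uM final), then stimulated with LPS (250 ng/mL final) plus ATP (1.25 mM final); secreted IL-1B measured by AlphaLISA after 16 hr, decreased signal indicating inhibition.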
TDP1 cell CPT – qHTS for Inhibitors of human tyrosyl-DNA phosphodiesterase 1 (TDP1): qHTS in cells in presence of CPT; chicken DT40 Tdp1-/-;hTDP1 cells + 20 nM CPT, ATP luminescence, 48 h; Potency, µM (highest dose often 46.2 µM), without a hit: top-dose activity change, negative = growth inhibition, usual class: inhibitors; 420,000 compounds, 12% hits; AID 686979, 2013; further: potency means the concentration at half of the fitted maximal effect; nearly all actives have a fitted effect of over 55% in size
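Cell growth measured by CellTiter-Glo luminescence after a minimum 48 h, 37 C compound exposure with 20 nM CPT in Tdp1-knockout DT40 cells stably expressing hTDP1, seeded 400/well; qHTS titration format.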
HT1080NT lethal – qHTS for induction of synthetic lethality in tumor cells producing 2HG: qHTS for the HT-1080-NT fibrosarcoma cell line | HT-1080-NT fibrosarcoma viability, CellTiter-Glo ATP luminescence, 48 h | Potency, µM (titrated, usually from 46.1 µM), for the others: at the top dose activity, negative = less viability, usual class: cytotoxic | 360,000 compounds, 1.6% hits | AID 686970, 2013;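 further: NT is the 2HG producing partner of a matched IDH1 knockdown line; potency means the concentration at half of the fitted maximal effect; 0% = DMSO-treated cells and -100% = media-only wells without cells; nearly all actives have a fitted effect of over 55% in size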
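HT-1080-NT fibrosarcoma cells (2HG-overproducing), 750 cells/well in RPMI with 5% FBS, dosed after 2 h and incubated 48 h at 37C. CellTiter-Glo luminescence normalized to DMSO and no-cell wells; concentration-response curves fitted and classed.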
DT40 TDP1 no CPT – qHTS for Inhibitors of human tyrosyl-DNA phosphodiesterase 1 (TDP1): qHTS in cells in absence of CPT. DT40 Tdp1-/- hTDP1 cells, no CPT, ATP luminescence, 48 h. Potency, µM (titrated, usually from 46.2 µM), for inactives: at the highest dose activity change, negative = growth inhibition, actives largely listed as inhibitors. 420,000 compounds, 15% hits; further: potency means the concentration at half of the fitted maximal effect; nearly all actives have a fitted effect of over 55% in size
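Cells were dispensed at 400 per well, compounds added by pin tool, plates incubated ≥48 hr at 37 °C, then CellTiter-Glo added for 30 min at room temperature before luminescence reading. Line: DT40 Tdp1-/- complemented with hTDP1; camptothecin omitted.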
HT1080 IDH1KD tx – qHTS for induction of synthetic lethality in tumor cells producing 2HG: qHTS for the HT-1080-IDH1KD cell line; HT-1080 IDH1 knockdown viability, ATP luminescence, 48 h; Potency, µM (doses to about 46.1 µM), for inactives: at the highest dose activity, negative = toxicity, most hits filed as cytotoxic; 360,000 compounds, 2% hits; AID 686971, 2013;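 further: potency means the concentration at half of the fitted maximal effect; 0% = DMSO wells and -100% = cell-free medium wells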
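Luminescent ATP read-out (CellTiter-Glo, 10 min at room temperature) after 48 h compound exposure at 37 °C gave viability of IDH1-knockdown HT-1080 cells. Activity was normalised to DMSO and cell-free wells, then fitted as concentration-response curves.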
* = called active by the depositor; u = inconclusive; x = no result given. The list is not random: actives were taken first. Their share in the collection is about 19%. Unless noted, the call rests on the fitted dose curve; in most records, active means well fitted curve in the direction sought with a large enough effect; inconclusive means small, poorly fitted or top-dose-only effect, or another doubt; inactive means no such curve, though single readings can be large; an effect the other way counts as inactive or inconclusive. Unless noted, on the % scale 0 is the no-effect control and ±100 the full control effect.

SMILES	IL-1B inflam inh	TDP1 cell CPT	HT1080NT lethal	DT40 TDP1 no CPT	HT1080 IDH1KD tx
O=C(CN1C(=O)CSc2ncccc21)Nc1cccc(Cl)c1	-23.4	u	-16.5%	u	0.3%
Cc1ccc(C)c(NC(=O)CN(C)C(=O)CN2C(=O)NC3(CCc4ccccc43)C2=O)c1 (stereo not given)	0.5	9.2µM*	-0.1%	8.2µM*	6.7%
c1ccc(Oc2nc(-c3ccccn3)nc3ccccc23)cc1	u	2.59µM*	-7.6%	2.06µM*	u
Cc1ccccc1NC(=O)/C(=C/c1ccco1)c1ccccc1	-10.5	23.1µM*	-0.2%	11.6µM*	-1.6%
CC(NC(=O)CSC(=S)N(C)C)C12CC3CC(CC(C3)C1)C2 (stereo not given)	11.8	u	-3.6%	u	-7.9%
O=C1NC[C@@H](CCCCN2C[C@H](Cc3ccccc3)N(CCC3CCCCC3)C(=O)C2=O)N(CCc2ccc(O)cc2)C1=O	-59.0*	-5.0%	-9.7%	3.4%	1.0%
COc1ccc(N2CC(NC(=O)C3CC3)CC2=O)cc1OC (stereo not given)	x	9.3%	x	-6.4%	x
N#C/C(=C\c1ccc(Cl)c([N+](=O)[O-])c1)c1ccccn1	-96.8*	20.6µM*	14.6µM*	20.6µM*	10.3µM*
Cc1[nH][nH]c(=O)c1C(c1ccc(-c2ccc(Cl)c(C(=O)O)c2)o1)c1c(C)[nH][nH]c1=O	1.1	-12.1%	7.9%	-9.2%	14.2%
COCCn1c(=O)c(-c2ccc(OC)cc2)nc2cnc(OCc3ccccc3)nc21	x	-2.3%	x	14.0%	x
CSc1nnc(Cn2c(=O)sc3ccccc32)n1-c1ccccc1C	-3.2	u	1.1%	18.4µM*	0.4%
COC(=O)Nc1ccc(SCC(=O)c2cccc([N+](=O)[O-])c2)cc1	-19.5	u	u	20.6µM*	u
c1csc(-c2noc(CN3CCc4sccc4C3)n2)c1	21.9	-4.7%	19.4%	-0.6%	10.9%
COC(=O)c1ccccc1NC(=O)N1CCC(N2CCN(Cc3ccc(F)cc3)C(=O)C2=O)CC1	x	2.6%	x	-1.0%	x
Cc1ccccc1OCC(=O)NCC(=O)OCc1ccc(Br)cc1	-4.9	u	-0.6%	-2.2%	-5.8%
O=C(COc1ccccc1)N=C1SC2CS(=O)(=O)CC2N1Cc1ccccc1 (stereo not given)	-1.0	0.8%	-0.4%	-28.3%	3.5%
COc1ccc(-c2c(-c3ccc(C#N)cc3)oc(=O)c3cc(OC)c(OC)cc23)cc1	-8.0	u	-6.3%	16.4µM*	14.5%
NCCCC[C@H]1CNC(=S)N1CCc1cccc(F)c1	23.7	u	-19.4%	-22.6%	-5.4%
O=C(CC(=O)c1cc(Cl)ccc1O)c1ccccc1	38.8	2.31µM*	u	4.61µM*	u
CC1CC(C)CN(c2oc(-c3ccc(OCc4ccccc4Cl)cc3)nc2C#N)C1 (stereo not given)	x	-11.0%	x	u	x
COc1ccc(/C=C2/C(=O)ON=C2C)cc1Cl	-25.1	u	-22.6%	u	-9.2%
Cc1ccc2[nH]c(C)c(/C=C/c3cc[n+](C)cc3)c2c1	u	3.26µM*	u	2.59µM*	u
Cc1ccc(NC(=O)c2c(C)oc3ccc(O)c(CN4CCOCC4)c23)c(C)c1	x	-15.3%	x	-17.1%	x
CCCCNC(=S)NNC(=O)c1cc(C2CC2)nc2ccccc12	10.5	u	8.4%	3.66µM*	8.9%
CCc1ccc2c(CN3CCN(S(=O)(=O)c4ccccc4F)CC3)cc(=O)oc2c1	-25.1	-95.1%	-0.7%	23.1µM*	2.0%
CC1=C(CC(=O)c2ccc(Cl)cc2)C(=O)c2ccccc2C1=O	10.1	23.1µM*	u	16.4µM*	11.2µM*
